“And” between values parts separate entries of the source, which are not always exact repeats. Equal entries are not always repeated. Records with an inconclusive call do not appear. More than one record can exist for a structure, and the calls need not agree. The source made the active and inactive calls. How the source made its calls, unless noted: active means hit-call score of the fitted dose curve at least 0.9, where 1 is the maximum; inconclusive means response in the unintended direction; inactive means score below 0.9.
Columns and labels:
[1] = target: human Peroxisome Proliferator-activated Receptor alpha (PPARa), PPARA (gene 5465) (UniProt Q07869); assay: ATG_PPARa_TRANS: Attagene TRANS-FACTORIAL HepG2 Assay for human Peroxisome Proliferator-activated Receptor alpha (PPARa) (AID 2283001)
Chain of human Peroxisome Proliferator-activated Receptor alpha (PPARa), PPARA (gene 5465) (Q07869 whole entry, looked up): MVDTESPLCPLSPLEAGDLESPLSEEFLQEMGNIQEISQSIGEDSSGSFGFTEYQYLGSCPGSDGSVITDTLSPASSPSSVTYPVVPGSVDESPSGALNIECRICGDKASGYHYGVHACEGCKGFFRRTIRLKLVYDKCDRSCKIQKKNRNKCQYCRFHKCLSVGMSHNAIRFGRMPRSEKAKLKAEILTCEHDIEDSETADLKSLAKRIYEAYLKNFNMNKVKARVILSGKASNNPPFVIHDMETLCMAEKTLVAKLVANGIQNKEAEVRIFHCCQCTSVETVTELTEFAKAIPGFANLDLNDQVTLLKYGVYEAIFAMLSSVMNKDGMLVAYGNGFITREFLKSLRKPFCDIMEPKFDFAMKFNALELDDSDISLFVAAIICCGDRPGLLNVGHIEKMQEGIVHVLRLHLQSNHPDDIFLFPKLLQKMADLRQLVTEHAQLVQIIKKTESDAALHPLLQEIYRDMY
How it was run: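 Cells (HepG2) are transfected with multiple reporter transcription units, exposed to chemical for 24 h, then total RNA is reverse-transcribed and amplified. Labelled products are quantified by capillary electrophoresis; induction is referenced to DMSO.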

[2] = target: human Peroxisome Proliferator-activated Receptor delta (PPARd), PPARD (gene 5467) (UniProt Q03181); assay: ATG_PPARd_TRANS: Attagene TRANS-FACTORIAL HepG2 Assay for human Peroxisome Proliferator-activated Receptor delta (PPARd) (AID 2283002)
Chain of human Peroxisome Proliferator-activated Receptor delta (PPARd), PPARD (gene 5467) (Q03181 whole entry, looked up, the tested form may be a part): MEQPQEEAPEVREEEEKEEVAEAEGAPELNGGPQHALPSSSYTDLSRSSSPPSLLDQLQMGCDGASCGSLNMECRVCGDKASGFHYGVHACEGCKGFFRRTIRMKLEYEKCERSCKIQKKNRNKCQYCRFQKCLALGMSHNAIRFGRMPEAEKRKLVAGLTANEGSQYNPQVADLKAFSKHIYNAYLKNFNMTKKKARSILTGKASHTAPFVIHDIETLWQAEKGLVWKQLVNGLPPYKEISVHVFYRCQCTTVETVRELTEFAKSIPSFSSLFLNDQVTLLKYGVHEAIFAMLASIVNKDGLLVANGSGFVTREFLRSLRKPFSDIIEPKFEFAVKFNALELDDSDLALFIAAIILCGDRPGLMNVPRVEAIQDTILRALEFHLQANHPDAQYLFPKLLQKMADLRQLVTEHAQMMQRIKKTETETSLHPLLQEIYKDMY
How it was run: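 HepG2 cells transiently transfected with multiplexed GAL4-UAS reporter units and exogenous chimeric NR-Gal4 proteins; 24 h compound exposure. Reporter mRNA measured by RT-PCR, 6-FAM labelling, HpaI digestion and capillary electrophoresis; gain of signal versus DMSO.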

[3] = target: human Retinoic Acid Receptor beta (RARb), RARB (gene 5915) (UniProt P10826); assay: ATG_RARb_TRANS: Attagene TRANS-FACTORIAL HepG2 Assay for human Retinoic Acid Receptor beta (AID 2283004)
Chain of human Retinoic Acid Receptor beta (RARb), RARB (gene 5915) (P10826 whole entry, looked up, the tested form may be a part): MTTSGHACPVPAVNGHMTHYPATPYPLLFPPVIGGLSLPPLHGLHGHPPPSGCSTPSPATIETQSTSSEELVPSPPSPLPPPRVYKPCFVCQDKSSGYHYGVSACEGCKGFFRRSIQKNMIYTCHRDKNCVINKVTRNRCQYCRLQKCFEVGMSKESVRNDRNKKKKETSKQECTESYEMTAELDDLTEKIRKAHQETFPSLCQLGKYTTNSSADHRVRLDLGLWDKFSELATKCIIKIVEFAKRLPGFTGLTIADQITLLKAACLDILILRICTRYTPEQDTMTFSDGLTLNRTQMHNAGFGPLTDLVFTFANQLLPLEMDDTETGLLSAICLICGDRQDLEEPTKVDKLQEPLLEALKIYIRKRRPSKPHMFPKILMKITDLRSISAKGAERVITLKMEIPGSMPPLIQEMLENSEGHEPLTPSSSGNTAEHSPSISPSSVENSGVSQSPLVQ
How it was run: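 HepG2, transient MRTU transfection, NR–Gal4 chimera, 24 h treatment; RT-PCR plus CE fluorescence detection of reporter mRNA; gain of signal vs DMSO.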

[4] = target: Nuclear receptor subfamily 1 group I member 2 (Homo sapiens) (UniProt O75469); assay: ATG_PXR_TRANS: Attagene TRANS-FACTORIAL HepG2 Assay for human Pregnane X Receptor (PXR) (AID 2283008)
Chain of Nuclear receptor subfamily 1 group I member 2 (Homo sapiens) (O75469 whole entry, looked up, the tested form may be a part): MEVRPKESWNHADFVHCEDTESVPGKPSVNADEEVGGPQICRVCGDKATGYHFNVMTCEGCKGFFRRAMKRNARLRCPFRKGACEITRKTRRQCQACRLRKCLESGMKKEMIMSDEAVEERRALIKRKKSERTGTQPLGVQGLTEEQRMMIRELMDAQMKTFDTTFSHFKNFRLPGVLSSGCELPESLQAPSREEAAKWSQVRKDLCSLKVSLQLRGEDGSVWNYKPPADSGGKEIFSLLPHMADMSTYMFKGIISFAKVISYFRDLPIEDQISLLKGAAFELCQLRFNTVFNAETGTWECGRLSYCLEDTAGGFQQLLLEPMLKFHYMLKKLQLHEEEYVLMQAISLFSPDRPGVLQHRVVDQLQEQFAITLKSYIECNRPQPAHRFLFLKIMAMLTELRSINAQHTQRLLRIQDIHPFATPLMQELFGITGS
How it was run: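 Transient HepG2 transfectants carrying multiplexed reporter transcription units; PXR activity read through a Gal4 chimera. 24 h exposure. RT-PCR/CE fluorescence; upward curve fit referenced to DMSO.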

[5] = target: human RAR-related Orphan Receptor beta (RORb), RORB (gene 6096) (UniProt Q92753); assay: ATG_RORb_TRANS: Attagene TRANS-FACTORIAL HepG2 Assay for human RAR-related Orphan Receptor beta (RORb) (AID 2283010)
Chain of human RAR-related Orphan Receptor beta (RORb), RORB (gene 6096) (Q92753 whole entry, looked up, the tested form may be a part): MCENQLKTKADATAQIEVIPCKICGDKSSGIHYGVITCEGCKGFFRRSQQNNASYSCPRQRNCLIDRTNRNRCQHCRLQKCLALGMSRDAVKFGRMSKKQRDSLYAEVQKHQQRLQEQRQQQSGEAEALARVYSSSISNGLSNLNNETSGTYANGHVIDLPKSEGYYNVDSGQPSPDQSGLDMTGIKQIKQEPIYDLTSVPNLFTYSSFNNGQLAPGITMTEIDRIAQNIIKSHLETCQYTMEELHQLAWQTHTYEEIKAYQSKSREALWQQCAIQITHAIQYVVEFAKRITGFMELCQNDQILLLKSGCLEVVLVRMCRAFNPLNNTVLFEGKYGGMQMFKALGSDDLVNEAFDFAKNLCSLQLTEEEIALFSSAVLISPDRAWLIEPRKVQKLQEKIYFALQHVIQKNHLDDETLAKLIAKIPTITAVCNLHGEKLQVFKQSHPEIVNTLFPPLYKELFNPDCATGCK
How it was run: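 Transfect HepG2 with multiple GAL4-UAS reporter transcription units; dose chemicals for 24 h; isolate RNA, reverse-transcribe and PCR-amplify reporter sequences; label, digest and resolve fragments by capillary electrophoresis; fit increases relative to DMSO.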

[6] = target: human RAR-related Orphan Receptor gamma (RORg), RORC (gene 6097) (UniProt P51449); assay: ATG_RORg_TRANS: Attagene TRANS-FACTORIAL HepG2 Assay for human RAR-related Orphan Receptor gamma (RORg) (AID 2283011)
How it was run: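 Activity is scored as increase in GAL4-UAS reporter mRNA over DMSO, detected by fluorescent RT-PCR and capillary electrophoresis in HepG2 cells transiently expressing a RORg-Gal4 chimera, 24 h after dosing.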

[7] = target: human Thyroid Receptor alpha (THRa1), THRA (gene 7067) (UniProt P10827); assay: ATG_THRa1_TRANS: Attagene TRANS-FACTORIAL HepG2 Assay for human Thyroid Receptor alpha (THRa1) (AID 2283014)
Chain of human Thyroid Receptor alpha (THRa1), THRA (gene 7067) (P10827 whole entry, looked up, the tested form may be a part): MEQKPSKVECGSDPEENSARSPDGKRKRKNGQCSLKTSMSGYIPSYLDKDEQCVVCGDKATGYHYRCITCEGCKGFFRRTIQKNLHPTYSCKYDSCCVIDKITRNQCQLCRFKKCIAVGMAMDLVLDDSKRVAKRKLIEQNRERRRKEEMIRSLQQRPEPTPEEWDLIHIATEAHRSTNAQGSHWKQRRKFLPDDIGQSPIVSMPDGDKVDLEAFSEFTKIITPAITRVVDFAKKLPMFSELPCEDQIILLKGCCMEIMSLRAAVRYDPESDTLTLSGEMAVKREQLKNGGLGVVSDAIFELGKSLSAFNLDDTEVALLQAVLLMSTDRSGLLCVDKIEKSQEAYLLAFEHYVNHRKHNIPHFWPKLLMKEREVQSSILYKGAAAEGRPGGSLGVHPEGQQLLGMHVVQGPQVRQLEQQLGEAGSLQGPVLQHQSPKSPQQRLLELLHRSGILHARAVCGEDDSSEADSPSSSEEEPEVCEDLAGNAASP
How it was run: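 First, HepG2 cells receive multiple GAL4-UAS reporter units and the chimeric receptor. They are then dosed for 24 h, after which RNA is reverse-transcribed, amplified, labelled, HpaI-cut and sized by capillary electrophoresis; gain relative to DMSO is scored.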

[8] = target: human Vitamin D Receptor (VDR), VDR (gene 7421) (UniProt P11473); assay: ATG_VDR_TRANS: Attagene TRANS-FACTORIAL HepG2 Assay for human Vitamin D Receptor (VDR) (AID 2283022)
Chain of human Vitamin D Receptor (VDR), VDR (gene 7421) (P11473 whole entry, looked up, the tested form may be a part): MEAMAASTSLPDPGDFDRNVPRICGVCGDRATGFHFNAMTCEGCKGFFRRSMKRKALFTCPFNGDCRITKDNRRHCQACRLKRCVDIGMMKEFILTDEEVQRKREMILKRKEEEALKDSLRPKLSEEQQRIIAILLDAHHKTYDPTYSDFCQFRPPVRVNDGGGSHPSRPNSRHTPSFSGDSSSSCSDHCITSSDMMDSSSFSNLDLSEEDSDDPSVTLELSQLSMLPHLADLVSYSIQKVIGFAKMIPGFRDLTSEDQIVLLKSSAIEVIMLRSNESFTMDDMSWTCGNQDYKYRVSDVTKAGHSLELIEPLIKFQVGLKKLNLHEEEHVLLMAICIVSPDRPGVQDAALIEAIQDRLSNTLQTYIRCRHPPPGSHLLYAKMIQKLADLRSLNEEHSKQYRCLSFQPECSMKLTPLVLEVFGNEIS
How it was run: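 Fluorescence of labelled reporter cDNA fragments, resolved by capillary electrophoresis, gives mRNA induction after 24 h treatment of HepG2 cells carrying transfected Gal4-fusion reporter units. Activity is fitted in the positive direction with DMSO as baseline.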

[9] = target: Retinoic acid receptor alpha (Homo sapiens) (UniProt P10276); assay: ATG_RARa_TRANS: Attagene TRANS-FACTORIAL HepG2 Assay for human Retinoic Acid Receptor alpha (RARa) (AID 2283005);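 on AC50: potency for increased reporter signal meaning RARa activation over DMSO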
Chain of Retinoic acid receptor alpha (Homo sapiens) (P10276 whole entry, looked up, the tested form may be a part): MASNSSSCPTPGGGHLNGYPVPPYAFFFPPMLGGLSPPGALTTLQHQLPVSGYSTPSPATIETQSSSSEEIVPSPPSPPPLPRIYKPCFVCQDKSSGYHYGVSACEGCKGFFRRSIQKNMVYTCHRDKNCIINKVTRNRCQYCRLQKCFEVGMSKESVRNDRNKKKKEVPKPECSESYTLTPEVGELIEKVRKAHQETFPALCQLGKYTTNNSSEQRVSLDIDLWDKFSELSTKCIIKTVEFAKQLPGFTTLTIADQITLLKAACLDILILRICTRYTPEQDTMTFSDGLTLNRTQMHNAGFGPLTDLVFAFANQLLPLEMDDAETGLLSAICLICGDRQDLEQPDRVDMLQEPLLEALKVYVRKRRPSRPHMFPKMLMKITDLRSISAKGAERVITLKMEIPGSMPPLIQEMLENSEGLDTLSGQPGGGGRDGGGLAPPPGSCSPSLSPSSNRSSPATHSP
How it was run: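 HepG2 cells transiently transfected with multiple reporter units expressing chimeric RARα-GAL4 fusion, with GAL4-UAS-driven reporters. After 24 h compound exposure, reporter mRNA induction quantified by RT-PCR and capillary electrophoresis with fluorescent labeling; gain-of-signal fitted relative to DMSO control.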

[10] = target: human Retinoic Acid Receptor gamma (RARg), RARG (gene 5916) (UniProt P13631); assay: ATG_RARg_TRANS: Attagene TRANS-FACTORIAL HepG2 Assay for human Retinoic Acid Receptor gamma (RARg) (AID 2283009);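 on AC50: AC50 is for reporter induction above DMSO meaning RARg activation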
How it was run: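 TRANS format measured activity of exogenous NR-GAL4 fusion (RARg) in transfected HepG2 liver cells after 24 h dosing. Induced reporter RNA was detected by RT-PCR/capillary electrophoresis fluorescence, analysed in the positive direction against DMSO.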

[11] = target: Retinoic acid receptor RXR-alpha (Homo sapiens) (UniProt P19793); assay: ATG_RXRa_TRANS: Attagene TRANS-FACTORIAL HepG2 Assay for human Retinoid X Receptor alpha (RXRa) (AID 2283012)
Chain of Retinoic acid receptor RXR-alpha (Homo sapiens) (P19793 whole entry, looked up, the tested form may be a part): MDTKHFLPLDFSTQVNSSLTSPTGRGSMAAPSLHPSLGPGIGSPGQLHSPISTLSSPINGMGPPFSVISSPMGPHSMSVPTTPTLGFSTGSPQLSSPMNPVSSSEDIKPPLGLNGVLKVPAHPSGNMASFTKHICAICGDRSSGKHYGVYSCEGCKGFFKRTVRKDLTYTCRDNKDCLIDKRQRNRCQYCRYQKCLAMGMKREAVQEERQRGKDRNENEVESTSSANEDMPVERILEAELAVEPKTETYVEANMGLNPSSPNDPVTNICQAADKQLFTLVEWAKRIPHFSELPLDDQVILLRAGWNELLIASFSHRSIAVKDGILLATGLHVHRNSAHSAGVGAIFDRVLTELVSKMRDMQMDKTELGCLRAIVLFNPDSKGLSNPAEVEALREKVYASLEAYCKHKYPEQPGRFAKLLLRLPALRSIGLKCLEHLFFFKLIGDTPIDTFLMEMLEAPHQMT
How it was run: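 Measures exogenous chimeric NR-GAL4 activity in transfected HepG2 liver cells after 24 h of dosing. Induced reporter mRNA was detected by RT-PCR with capillary electrophoresis, and gain of signal was analysed against DMSO.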

[12] = target: human Retinoid X Receptor beta (RXRb), RXRB (gene 6257) (UniProt P28702); assay: ATG_RXRb_TRANS: Attagene TRANS-FACTORIAL HepG2 Assay for human Retinoid X Receptor beta (RXRb) (AID 2283013)
Chain of human Retinoid X Receptor beta (RXRb), RXRB (gene 6257) (P28702 whole entry, looked up, the tested form may be a part): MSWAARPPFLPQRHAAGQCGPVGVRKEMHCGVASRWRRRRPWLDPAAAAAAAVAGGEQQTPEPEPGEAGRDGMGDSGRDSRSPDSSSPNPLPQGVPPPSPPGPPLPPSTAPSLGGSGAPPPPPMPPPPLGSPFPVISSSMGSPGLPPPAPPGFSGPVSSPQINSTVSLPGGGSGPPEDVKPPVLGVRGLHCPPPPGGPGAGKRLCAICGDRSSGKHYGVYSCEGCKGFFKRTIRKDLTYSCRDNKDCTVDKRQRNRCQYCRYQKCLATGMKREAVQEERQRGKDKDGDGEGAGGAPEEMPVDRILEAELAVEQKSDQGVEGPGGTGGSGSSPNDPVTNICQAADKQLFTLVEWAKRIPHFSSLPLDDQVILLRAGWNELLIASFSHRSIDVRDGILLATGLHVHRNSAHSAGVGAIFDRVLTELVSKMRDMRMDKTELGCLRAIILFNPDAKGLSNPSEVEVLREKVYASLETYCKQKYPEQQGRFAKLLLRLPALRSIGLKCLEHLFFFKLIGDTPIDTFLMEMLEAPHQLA
How it was run: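 Chimeric receptor-Gal4 activity was assessed in transiently transfected human HepG2 cells after 24 h exposure. Transcripts from GAL4-UAS reporters were quantified by fluorescent RT-PCR and capillary electrophoresis, with DMSO as negative control and baseline.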

[13] = read-out: Intercellular Adhesion Molecule 1 (ICAM1), ICAM1 (gene 3383); assay: BSK_3C_ICAM1: BioMAP Diversity Plus: 3C Assay for Intercellular Adhesion Molecule 1 (ICAM1) Biomarker Activity (AID 2283003; active means hit-call score of the fitted dose curve at least 0.9, where 1 is the maximum; inactive means score below 0.9); conditions: primary human endothelial cells (HUVEC); actives raise or lower the signal
How it was run: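 Chemicals are dosed onto primary human umbilical vein endothelium (3C system). After 24 h, ICAM-1 is measured by ELISA, and responses are fitted bidirectionally relative to DMSO.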

[14] = BSK_3C_Proliferation: Cell Proliferation Assessment in the BioMAP Diversity Plus: 3C Assay (AID 2283006; active means hit-call score of the fitted dose curve at least 0.9, where 1 is the maximum; inactive means score below 0.9;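 on AC50: potency may reflect either rise or fall in cell number versus DMSO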); conditions: primary human endothelial cells (HUVEC)
How it was run: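 Cells (human umbilical vein endothelial, sub-confluent) receive test chemical; after 48 h they are fixed in 10% trichloroacetic acid, stained with 0.1% SRB and read at 560 nm. Activity is referenced to DMSO, fitting increases and decreases.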

[15] = read-out: E-selectin (Homo sapiens) (UniProt P16581); assay: BSK_3C_Eselectin: BioMAP Diversity Plus: 3C Assay for Eselectin Biomarker Activity (AID 2283015; active means hit-call score of the fitted dose curve at least 0.9, where 1 is the maximum; inactive means score below 0.9); conditions: primary human endothelial cells (HUVEC); actives raise or lower the signal
How it was run: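 Human vascular endothelium from umbilical vein is exposed to test chemicals for 24 h. E-selectin levels are read by ELISA and compared with DMSO controls.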

[16] = read-out: Interleukin-1 alpha (IL1a), IL1A (gene 3552); assay: BSK_BE3C_IL1a: BioMAP Diversity Plus: BE3C Assay for Interleukin-1 alpha (IL1a) Biomarker Activity (AID 2283016; active means hit-call score of the fitted dose curve at least 0.9, where 1 is the maximum; inactive means score below 0.9); conditions: primary human bronchial epithelial cells; actives raise or lower the signal
How it was run: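 Signal from IL-1a ELISA, taken 24 h after chemical dosing of human bronchial epithelial cells, is compared with DMSO as baseline using bidirectional curve fitting.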

[17] = read-out: Monocyte Chemoattractant Protein-1 (MCP1), CCL2 (gene 6347); assay: BSK_4H_MCP1: BioMAP Diversity Plus: 4H Assay for Monocyte Chemoattractant Protein-1 (MCP1) Biomarker Activity (AID 2283018; active means hit-call score of the fitted dose curve at least 0.9, where 1 is the maximum; inactive means score below 0.9); conditions: primary human endothelial cells (HUVEC); actives raise or lower the signal
How it was run: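 Endothelial cells from umbilical vein were treated with test chemical, then after 24 h MCP-1 levels were quantified by ELISA; endpoint values came from bidirectional fitting with DMSO as baseline of activity.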

[18] = read-out: Human Leukocyte Antigen - DR isotype (HLADR), HLA-DRA (gene 3122); assay: BSK_3C_HLADR: BioMAP Diversity Plus: 3C Assay for Human Leukocyte Antigen - DR isotype (HLADR) Biomarker Activity (AID 2283019; active means hit-call score of the fitted dose curve at least 0.9, where 1 is the maximum; inactive means score below 0.9); conditions: primary human endothelial cells (HUVEC); actives raise or lower the signal
How it was run: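 Endothelial cells from human umbilical vein are treated with test chemical; after 24 h, HLA-DR levels are measured by ELISA. Data are fitted in both directions using DMSO as the baseline.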

[19] = read-out: Interleukin-8 (IL8), CXCL8 (gene 3576); assay: BSK_3C_IL8: BioMAP Diversity Plus: 3C Assay for Interleukin-8 (IL8) Biomarker Activity (AID 2283020; active means hit-call score of the fitted dose curve at least 0.9, where 1 is the maximum; inactive means score below 0.9); conditions: primary human endothelial cells (HUVEC); actives raise or lower the signal
How it was run: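 Endothelial primary cells of human umbilical vein origin are dosed with chemical; after 24 h the IL-8 biomarker is measured by ELISA, and concentration–response is fitted in both directions versus DMSO.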

[20] = target: Peroxisome proliferator-activated receptor gamma (Homo sapiens) (UniProt P37231); assay: ATG_PPARg_TRANS: Attagene TRANS-FACTORIAL HepG2 Assay for human Peroxisome Proliferator-activated Receptor-gamma (PPARg) (AID 2283007)
How it was run: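 Transient transfection of HepG2 with GAL4-UAS-driven reporter units; chemical dosing 24 h; total RNA → oligo(dT) RT → PCR with reporter primers → 6-FAM primer extension → HpaI digest 2 h 37 C → capillary electrophoresis. Positive direction vs DMSO.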

Measured: AC50

CC(=O)[C@H]1[C@H](C#N)C[C@H]2[C@@H]3CC=C4C[C@@H](O)CC[C@]4(C)[C@H]3CC[C@@]21C
inactive: [1] | [2] | [3] | [4] | [5] | [6] | [7] | [8]

CCCCCCCCCCCCCCCCCC#N
inactive: [1] | [2] | [9] | [4] | [10] | [5] | [6] | [11]

O=c1cc(-c2ccccc2)oc2ccccc12
active: [4] 6.29 µM
inactive: [1] | [2] | [9] | [10] | [11] | [12] | [7] | [8]

C=CC(=O)OCCOC(=O)C=C
active: [7] 26.9 µM
inactive: [1] | [2] | [3] | [4] | [10] | [6] | [11] | [12] | [8]

Nc1ccc(N)c(Cl)c1
inactive: [1] | [13] | [9] | [10] | [12] | [15] | [16] | [19] | [8]
active: [2] 68 µM | [14] 13.1 µM and 16.2 µM | [4] 4.08 µM | [15] 5.26 µM | [16] 20 µM | [17] 26.1 µM and 14.6 µM | [18] 30.2 µM and 31.4 µM

c1ccc2c(c1)ccc1ncccc12
active: [9] 13.4 µM | [14] 20 µM | [20] 67.1 µM | [10] 33.2 µM | [15] 16.4 µM | [16] 20 µM | [18] 20 µM
inactive: [1] | [2] | [13] | [3] | [4] | [5] | [11] | [17] | [19]

CC(=O)[C@@]1(O)CC[C@H]2[C@@H]3C[C@H](C)C4=CC(=O)C=C[C@]4(C)[C@@]3(F)[C@@H](O)C[C@@]21C
inactive: [1] | [2] | [9] | [4] | [11] | [7] | [8]

C=CCOCC(O)CCl (stereo not drawn)
active: [4] 47.2 µM
inactive: [1] | [2] | [13] | [3] | [14] | [20] | [10] | [5] | [6] | [11] | [12] | [7] | [15] | [16] | [17] | [18] | [19] | [8]

CCC(CC)C(=O)O
inactive: [1] | [2] | [3] | [5] | [11]

CC(C)(C)C1CCCCC1=O (stereo not drawn)
active: [12] 91.4 µM
inactive: [1] | [2] | [3] | [4] | [10] | [5] | [11] | [7]

COc1cc(C)ccc1C(C)C
inactive: [1] | [2] | [9] | [4] | [10] | [7]

— PubChem BioAssay (EPA / NIEHS)
